Measured values reported in PubChem BioAssay (NCATS).
Inconclusive results are not listed. The source made the active and inactive calls. Calls follow the shape of the dose curve; as a rule, active = well fitted curve in the direction sought with a large enough effect; inconclusive = small, poorly fitted or top-dose-only effect, or another doubt; inactive = no such curve, though single readings can be large; an effect the other way counts as inactive or inconclusive.

Legend:
[1] = target: Glutathione peroxidase 1 (Homo sapiens) (UniProt P07203); experiment: Primary qHTS Assay for Inhibitors of Recombinant Selenoprotein Glutathione Peroxidase 1 (GPX1) (AID 1845191); also: nearly all actives have a fitted effect of over 65% in size; also: potency is read from the fitted curve at half-maximal effect; as to activity, negative = inhibition: % is scaled to controls: 0 for no effect and ±100 for the full control effect
In short: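 10 nM GPX1 + cpd, 30 min RT; start w/ 1 mM GSH, 0.5 mM cumene hydroperoxide, 0.5 mM NADPH, 100 nM GR, 0.01% BSA; buffer 50 mM Tris-HCl pH 7.5, 2 mM EDTA, 150 mM NaCl; Fl 340/450, 0 & 15 min.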

[2] = target: Phospholipid hydroperoxide glutathione peroxidase GPX4 (Homo sapiens) (UniProt P36969); experiment: Primary qHTS Assay for Inhibitors of Recombinant Selenoprotein Glutathione Peroxidase 4 (GPX4) (AID 1845192); also: nearly all actives have a fitted effect of over 65% in size; as to activity change, negative = inhibition: series mostly up to about 50 µM; % is scaled to controls: 0 for no effect and ±100 for the full control effect
In short: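 NADPH consumption, followed by fluorescence at 340/450 nm between 0 and 15 min, reports GPX4 activity via coupled glutathione reductase (100 nM). Enzyme 200 nM was pre-exposed to compound 30 min; 0.5 mM cumene hydroperoxide and 1 mM GSH served as substrates.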

[3] = target: Luciferin 4-monooxygenase (Photinus pyralis) (UniProt P08659); experiment: Primary firefly luciferase (FLuc) qHTS assay for identification of artifact compounds. (AID 1845220); also: nearly all actives have a fitted effect of over 60% in size; also: potency is read from the fitted curve at half-maximal effect;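 as to activity change, negative = inhibition: series mostly up to about 54 µM; plate controls were DMSO vehicle for no effect and no enzyme for full effect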
In short: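 Compounds sat 15 min at room temperature with 10 uM luciferin and 10 uM ATP (pH 7.6 Tris acetate). Firefly luciferase (10 nM final) was then added, and luminescence was read 5 min later. Data normalized to no-enzyme and DMSO controls were Hill-fitted.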

[4] = tested on: Nanoluciferase (engineered Oplophorus gracilirostris luciferase); experiment: Primary Nanoluciferase (NLuc) qHTS assay for identification of artifact compounds. (AID 1845222);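 also: series mostly up to about 54 µM; 0% = DMSO and -100% = no enzyme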
In short: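 Luminescence from secreted NLuc (filtered, 1:55-diluted S16 cell medium) read 5 min after Nano-Glo substrate; compounds preincubated 15 min, RT. Hill fits of inhibition normalized to DMSO and no-enzyme.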

[5] = Primary redox qHTS assay for identification of artifact compounds. (AID 1845223);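 also: 0% = DMSO and 100% = reference compound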
In short: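 Amplex Red (25 uM) and HRP (250 mU/mL) in HBSS, with compounds for 15 min, then 250 uM DTT for 30 min, room temperature, dark. Fluorescence 525/598 nm read; normalized to DMSO and 10 uM DA3003; Hill fit.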

Phospholipid hydroperoxide glutathione peroxidase GPX4 (Homo sapiens), sequence (P36969 whole entry, looked up): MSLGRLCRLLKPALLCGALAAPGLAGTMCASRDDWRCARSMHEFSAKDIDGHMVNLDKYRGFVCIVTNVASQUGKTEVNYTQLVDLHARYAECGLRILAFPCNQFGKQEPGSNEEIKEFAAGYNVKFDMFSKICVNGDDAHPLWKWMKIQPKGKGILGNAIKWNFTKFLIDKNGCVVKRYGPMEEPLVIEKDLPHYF
Glutathione peroxidase 1 (Homo sapiens), sequence (P07203 whole entry, looked up): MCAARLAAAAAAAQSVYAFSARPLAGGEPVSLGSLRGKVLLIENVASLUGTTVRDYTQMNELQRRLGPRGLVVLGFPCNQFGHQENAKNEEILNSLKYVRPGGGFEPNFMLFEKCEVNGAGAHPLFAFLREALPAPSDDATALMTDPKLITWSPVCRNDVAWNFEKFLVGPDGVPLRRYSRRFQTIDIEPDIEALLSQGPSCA

COc1ccc(-c2cnc3ccc(NCc4ccc(S(N)(=O)=O)cc4)nn23)cc1OC
inactive: Potency [1] | Potency [2] | Potency [3] | Potency [4] | Potency [5]

CC(/C=C/C1=CC2=CC(=O)C(C)(O)C(O)C2=CO1)=C\C(C)CCO (stereo not given)
inactive: Potency [1] | Potency [2] | Potency [3] | Potency [4] | Potency [5]

CC1=C(COC2OC(CO)C(O)C(O)C2O)C(C(CO)C(=O)O)CC1 (stereo not given)
inactive: Potency [1] | Potency [2] | Potency [3] | Potency [4] | Potency [5]

C=C1OC2CC(C(=O)O)C=CC2NC1=O (stereo not given)
inactive: Potency [1] | Potency [2] | Potency [3] | Potency [4] | Potency [5]

CC1=CC(=O)CC(C)(C)C1CCC(C)O[C@@H]1O[C@H](CO[C@@H]2OC[C@@H](O)[C@H](O)[C@H]2O)[C@@H](O)[C@H](O)[C@H]1O (stereo not given in full)
inactive: Potency [1] | Potency [2] | Potency [3] | Potency [4] | Potency [5]

CC1(C)CCCC2(C)C1CC=C1C(=O)OC(O)C12O (stereo not given)
inactive: Potency [1] | Potency [2] | Potency [3] | Potency [4] | Potency [5]

CC(C)(C)c1ccc(S(=O)(=O)Nc2ccc(Cl)cc2C(=O)c2cc[n+]([O-])cc2)cc1
inactive: Potency [1] | Potency [2] | Potency [3] | Potency [4] | Potency [5]

COc1ccc(-c2c(-c3cc(C(=O)O)ccn3)ncn2C)cc1
inactive: Potency [1] | Potency [2] | Potency [3] | Potency [4] | Potency [5]

CC(C)[N+]1(C)C2CCC1CC(OC(=O)C(CO)c1ccccc1)C2 (stereo not given)
inactive: Potency [1] | Potency [2] | Potency [3] | Potency [4] | Potency [5]

C/C(=C/CO)CC[C@@H]1[C@@](C)(O)CCC2C(C)(C)CCC[C@]21C (stereo not given in full)
inactive: Potency [1] | Potency [2] | Potency [3] | Potency [4] | Potency [5]

CC1C(=O)CC2C3CCC(C(=O)O)C12CC3(C)CO (stereo not given)
inactive: Potency [1] | Potency [2] | Potency [3] | Potency [4] | Potency [5]

CC1CC(O)/C=C/C(O)C(O)CC(=O)Cc2c(Cl)c(O)cc(O)c2C(=O)O1 (stereo not given)
inactive: Potency [1] | Potency [2] | Potency [3] | Potency [4] | Potency [5]

O=C(O)c1cc(-c2c(-c3ccccc3)nn3ccccc23)n[nH]c1=O
inactive: Potency [1] | Potency [2] | Potency [3] | Potency [4] | Potency [5]

CC[C@H]1OC(=O)[C@H](C)[C@@H](O[C@H]2C[C@@](C)(OC)[C@@H](O)[C@H](C)O2)[C@H](C)[C@@H](O[C@@H]2O[C@H](C)C[C@H](N(C)C)[C@H]2O)[C@](C)(O)C[C@@H](C)C(=O)[C@H](C)[C@H]2OC(=O)O[C@@]21C
inactive: Potency [1] | Potency [2] | Potency [3] | Potency [4] | Potency [5]

COc1cc(C2Oc3c(OC)cc(CCCO)cc3C2CO)ccc1O[C@H]1O[C@H](C)[C@@H](O)[C@H](O)[C@@H]1O (stereo not given in full)
inactive: Potency [1] | Potency [2] | Potency [3] | Potency [4] | Potency [5]

CC(C)/C=C1\NC(=O)C(C(C)C)n2c1nc1c(c2=O)C=CC=CO1 (stereo not given)
inactive: Potency [1] | Potency [2] | Potency [3] | Potency [4] | Potency [5]

C=C[C@]1(C)C[C@H](O)[C@@H]2[C@H](OC(=O)[C@@H]2C)C1/C(C)=C/O[C@@H]1O[C@H](CO)[C@@H](O)[C@H](O)[C@H]1O (stereo not given in full)
inactive: Potency [1] | Potency [2] | Potency [3] | Potency [4] | Potency [5]

OC[C@H]1O[C@@H](OCCc2ccccc2)[C@H](O[C@@H]2OC[C@](O)(CO)[C@H]2O)[C@@H](O)[C@@H]1O
inactive: Potency [1] | Potency [2] | Potency [3] | Potency [4] | Potency [5]

O=C(/C=C/c1ccc(O)cc1)OC1[C@H](O)CC(O)(C(=O)O)C[C@H]1O (stereo not given in full)
inactive: Potency [1] | Potency [2] | Potency [3] | Potency [4] | Potency [5]

COC(=O)[C@@H](O)[C@H]1[C@@]2(C)CC3(O)[C@@H](C(=O)[C@H]2O)[C@]24O[C@]25CC(=O)O[C@@H](c2ccoc2)[C@]5(C)CCC4[C@]13C (stereo not given in full)
inactive: Potency [1] | Potency [2] | Potency [3] | Potency [4] | Potency [5]

CC(=O)CCC1=C(C)C(O[C@@H]2O[C@H](CO)[C@@H](O)[C@H](O)[C@H]2O)C(O)CC1(C)C (stereo not given in full)
inactive: Potency [1] | Potency [2] | Potency [3] | Potency [4] | Potency [5]

O=C1NC(Cc2c[nH]c3ccccc23)C(=O)NC1Cc1c[nH]c2ccccc12 (stereo not given)
inactive: Potency [1] | Potency [2] | Potency [3] | Potency [4] | Potency [5]

CC(O)/C=C/C1(O)C2(C)COC1(C)CC(O)C2 (stereo not given)
inactive: Potency [1] | Potency [2] | Potency [3] | Potency [4] | Potency [5]

COC(=O)C1=COC(OC2OC(CO)C(O)C(O)C2O)C2C1C=CC2(O)CO (stereo not given)
inactive: Potency [1] | Potency [2] | Potency [3] | Potency [4] | Potency [5]

O=C1NC(Cc2ccccc2)C(=O)N2CCCC12 (stereo not given)
inactive: Potency [1] | Potency [2] | Potency [3] | Potency [4] | Potency [5]

O=C(O)C1CN(Cc2ccc(-c3nc4cc(Cc5ccccc5F)ccc4s3)c(F)c2)C1
inactive: activity, negative = inhibition [1] -8.84% [at 9.52 µM] | activity change, negative = inhibition [2] 8.48% [at 9.73 µM] | activity change, negative = inhibition [3] -1.19% [at 11.6 µM] | activity, negative = inhibition [4] -0.199% [at 11.6 µM] | redox activity (% of DA3003) [5] -6.07% [at 11.5 µM]

C=C1C(O)CC2C(C(=O)O)=COC(O[C@@H]3O[C@H](COC(=O)/C=C/c4ccc(O)cc4)[C@@H](O)[C@H](O)[C@H]3O)C12 (stereo not given in full)
inactive: Potency [1] | Potency [2] | Potency [3] | Potency [4] | Potency [5]

Cc1c2cc(c(C(=O)O)c1C)OC1OC(C(O)C(O)C1O)C(O)C(O)C1OC(O2)C(O)C(O)C1O (stereo not given)
inactive: Potency [1] | Potency [2] | Potency [3] | Potency [4] | Potency [5]

O=C1N=C(N2CCOCC2)CN1c1ccc(Cl)cc1
inactive: Potency [1] | Potency [2] | Potency [3] | Potency [4] | Potency [5]

C=C(CO)C12OC1C1(C)C(=CC2=O)C(O)C(O)CC1C (stereo not given)
inactive: Potency [1] | Potency [2] | Potency [3] | Potency [4] | Potency [5]

COc1ccc(C2(O)c3ccccc3NC(=O)C2O)cc1 (stereo not given)
inactive: Potency [1] | Potency [2] | Potency [3] | Potency [4] | Potency [5]

CCOc1cc(N2CCC(O)CC2)ccc1Nc1ncc2c(n1)N(C1CCCC1)CCC(=O)N2C
inactive: Potency [1] | Potency [2] | Potency [3] | Potency [4] | Potency [5]

Nc1nc(Nc2ccc(S(N)(=O)=O)cc2)n(C(=S)Nc2c(F)cccc2F)n1
inactive: Potency [1] | Potency [2] | Potency [3] | Potency [4] | Potency [5]

COc1cc(C(=O)O)ccc1OC1OC(CO)C(O)C(O)C1O (stereo not given)
inactive: Potency [1] | Potency [2] | Potency [3] | Potency [4] | Potency [5]

C=CC(C)(C)c1[nH]c2cc3c(cc2c1CC1NC(=O)C2=CCCN2C1=O)C=CC(C)(C)O3 (stereo not given)
inactive: Potency [1] | Potency [2] | Potency [3] | Potency [4] | Potency [5]

COc1cc2c(cc1OC)[C@@H]1[C@H](O)[C@@H](OC)C=C3CCN(C2)[C@H]31
inactive: Potency [1] | Potency [2] | Potency [3] | Potency [4] | Potency [5]

OC[C@H]1O[C@@H](OCCc2ccc(O)cc2)[C@H](O[C@@H]2OC[C@](O)(CO)[C@H]2O)[C@@H](O)[C@@H]1O
inactive: Potency [1] | Potency [2] | Potency [3] | Potency [4] | Potency [5]

Cc1ncc(CCCN(C)C)cc1Nc1ncc2c(n1)-c1ccc(C(F)(F)F)cc1NC(=S)C2
inactive: Potency [2] | Potency [3] | Potency [4] | Potency [5]
active: Potency [1] 12.8 µM

CN1c2ccccc2C(=O)N2CCC3c4ccccc4NC3C21 (stereo not given)
inactive: Potency [1] | Potency [2] | Potency [4] | Potency [5]
active: Potency [3] 10.5 µM

COc1cc(Br)c(Nc2nc(-c3c(C)nc4ncccn34)cs2)c(Br)c1
inactive: Potency [1] | Potency [2] | Potency [3] | Potency [4] | Potency [5]

NCCCNc1ccc(Nc2nccc(Nc3cc(C4CC4)[nH]n3)n2)cc1
inactive: Potency [1] | Potency [2] | Potency [3] | Potency [4] | Potency [5]

Cn1c(=O)cc(N2CCCC(N)C2)n(Cc2cc(F)ccc2C#N)c1=O (stereo not given)
inactive: Potency [1] | Potency [2] | Potency [3] | Potency [4] | Potency [5]

C=C1C[C@]23C[C@H]1CC[C@H]2C1=C[C@H]2OC(=O)[C@@](C)([C@H]1[C@@H]3C(=O)O)[C@H]2O
inactive: Potency [1] | Potency [2] | Potency [3] | Potency [4] | Potency [5]

CC(O)/C=C/C1(O)C(C)C(O[C@@H]2O[C@H](CO)[C@@H](O)[C@H](O)[C@H]2O)C(O)CC1(C)C (stereo not given in full)
inactive: Potency [1] | Potency [2] | Potency [3] | Potency [4] | Potency [5]

OC[C@H]1O[C@@H](O[C@H]2[C@H](OCc3ccccc3)O[C@H](CO[C@@H]3OC[C@@H](O)[C@H](O)[C@H]3O)[C@@H](O)[C@@H]2O)[C@H](O)[C@@H](O)[C@@H]1O
inactive: Potency [1] | Potency [2] | Potency [3] | Potency [4] | Potency [5]

O=C(O)c1ccc(OC2OC(CO)C(O)C(O)C2O)cc1 (stereo not given)
inactive: Potency [1] | Potency [2] | Potency [3] | Potency [4] | Potency [5]

N#CC(c1ccnc(OCc2ccc(CN3CCOCC3)cc2)n1)c1nc2ccccc2s1 (stereo not given)
active: Potency [3] 0.426 µM
inactive: Potency [1] | Potency [2] | Potency [4] | Potency [5]

CC[C@@H](N)CNc1ccnc(-c2cc(-c3cnn(C)c3)ccc2O)n1
inactive: Potency [1] | Potency [2] | Potency [3] | Potency [4] | Potency [5]

O=C(/C=C/c1ccccc1)OC[C@]12O[C@H]1[C@@H](O)[C@@H]1C=CO[C@@H](O[C@@H]3O[C@H](CO)[C@@H](O)[C@H](O)[C@H]3O)[C@@H]12
inactive: Potency [1] | Potency [2] | Potency [3] | Potency [4] | Potency [5]
